Source: PubChem BioAssay (National Center for Advancing Translational Sciences (NCATS))
Shown are actives, neighbours in structure and some others; about 1.3% of the full set was active somewhere.
Giardia FBPA inh-1 – qHTS Assay for Inhibitors of Fructose-1,6-bisphosphate Aldolase from Giardia Lamblia | purified Giardia FBPA | Potency, µM (top dose mostly 59.6 µM), for the others: at the top dose activity, negative = inhibition, usual class: inhibitors | A8B2U2 | AID 2451, 2010 | actives 0.71% (n = 290,000); note: nearly all actives have a fitted effect of over 55% in size
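Giardia FBPA (40 nM reagent) was preincubated 10 min at RT with compound (up to 57.5 uM final), then substrate plus GAPDH/TPI/NAD/arsenate coupling system with diaphorase/resazurin was added; resorufin fluorescence (525/598 nm) was read after 20 min.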
AmpC no deterg – qHTS Inhibitors of AmpC Beta-Lactamase (assay without detergent) | AmpC nitrocefin hydrolysis, absorbance 480 nm, 0.0001% Triton | Potency, µM (doses to about 57.1 µM), for inactives: at the top dose activity change, negative = inhibition, most hits filed as inhibitors | actives 0.52% (n = 330,000) | AID 485341, 2010;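 note: plate controls were no compound for no effect and no enzyme for full effect; nearly all actives have a fitted effect of over 20% in size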
Target sequence (P00811 whole entry, looked up): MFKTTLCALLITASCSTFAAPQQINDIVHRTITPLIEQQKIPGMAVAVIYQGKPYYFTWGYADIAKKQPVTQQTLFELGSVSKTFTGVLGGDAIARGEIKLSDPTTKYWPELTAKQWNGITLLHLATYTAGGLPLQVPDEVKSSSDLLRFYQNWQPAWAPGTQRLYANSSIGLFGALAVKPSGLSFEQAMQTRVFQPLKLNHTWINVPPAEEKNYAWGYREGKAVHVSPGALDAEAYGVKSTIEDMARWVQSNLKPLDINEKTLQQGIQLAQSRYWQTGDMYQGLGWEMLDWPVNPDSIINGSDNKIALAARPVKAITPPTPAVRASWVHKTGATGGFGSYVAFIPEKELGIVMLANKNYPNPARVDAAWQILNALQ
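AmpC (5.3 nM in the dispensed reagent) in 20 mM phosphate pH 7.0 with 0.01% (detergent screen) or 0.0001% Triton X-100 was preincubated with compounds for 15 min at room temperature. Nitrocefin was then added from an 800 uM solution, and hydrolysis was followed at 480 nm.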
AMA1-RON2 inh – qHTS for Inhibitors of AMA1-RON; Towards Development of Antimalarial Drug Lead: Primary Screen. Plasmodium falciparum AMA1 (3D7) - RON2 peptide interaction. AlphaScreen AMA1-biotinylated RON2 peptide binding. Potency, µM (doses to about 58.2 µM), for inactives: at the highest dose activity change, negative = inhibition, most hits filed as inhibitors. actives 0.2% (n = 360,000). AID 720542, 2013;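 note: 0% = vehicle wells and -100% = peptide control; nearly all actives have a fitted effect of over 45% in size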
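AMA1 (3D7) with his tag at 25 nM final met compounds first, then biotinylated RON2 peptide at 25 nM; detection used donor plus acceptor beads, 10 µg/mL apiece, read by AlphaScreen after 30 min at room temperature.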
AmpC inh detg – qHTS Inhibitors of AmpC Beta-Lactamase (assay with detergent); P00811; AmpC hydrolysis of nitrocefin, absorbance 480 nm, 0.01% Triton; Potency, µM (top dose mostly 114 µM), inactives show at the highest dose activity change, negative = inhibition, hits mostly inhibitors; actives 0.041% (n = 370,000); AID 485294, 2010;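 note: 0% = no-compound wells and -100% = no-enzyme wells; nearly all actives have a fitted effect of over 25% in size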
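AmpC (5.3 nM in the dispensed reagent) in 20 mM phosphate pH 7.0 with 0.01% (detergent screen) or 0.0001% Triton X-100 was preincubated with compounds for 15 min at room temperature. Nitrocefin was then added from an 800 uM solution, and hydrolysis was followed at 480 nm.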
LmPK inhibitor – qHTS Assay for Inhibitors of Leishmania Mexicana Pyruvate Kinase (LmPK) | Q27686 | purified LmPK, Kinase-Glo ATP luminescence, 1 h | Potency, µM (top dose mostly 57.5 µM), inactives show at the top dose activity change, negative = inhibition, hits mostly inhibitors | actives 0.37% (n = 290,000) | AID 1721, 2009
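In 50 mM imidazole pH 7.2 with 7 mM MgCl2, LmPK (0.1 nM) turned over PEP (0.5 mM) and ADP (0.1 mM) for 1 h at room temperature. Luciferase read-out of ATP.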
Giardia growth – qHTS Assay for Inhibitors of Fructose-1,6-bisphosphate Aldolase from Giardia Lamblia: Giardia lamblia growth inhibition; AID 2785, 2010; actives 5% (n = 1,500); Giardia lamblia trophozoite growth inhibition; Potency, µM (titrated, usually from 57.5 µM), without a hit: at the top dose activity change, negative = inhibition, hits mostly inhibitors; shares compounds with Giardia FBPA inh-1;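 note: trophozoites exposed to compound for 48 h at 37 °C; nearly all actives have a fitted effect of over 70% in size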
Mammal cell tox – qHTS Assay for Inhibitors of Fructose-1,6-bisphosphate Aldolase from Giardia Lamblia: Mammalian cellular toxicity. shares compounds with Giardia FBPA inh-1. mammalian cell viability counter-screen, qHTS. Potency, µM (doses to about 57.5 µM), for the others: at the highest dose viability change, negative = toxicity, actives largely listed as inhibitors. actives 4% (n = 1,500). AID 2786, 2010;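 note: Chinese hamster ovary cells used as mammalian cytotoxicity surrogate; viability measured as cellular ATP by luminescence; compound exposure lasted 48 h before reading; nearly all actives have a fitted effect of over 60% in size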
Giardia FBPA inh-2 – qHTS Assay for Inhibitors of Fructose-1,6-bisphosphate Aldolase from Giardia Lamblia: Primary screen confirmation. Potency, µM (series often up to 57.5 µM), without a hit: top-dose activity change, negative = inhibition, most hits filed as inhibitors. actives 5% (n = 1,500). shares compounds with Giardia FBPA inh-1. AID 2787, 2010. purified Giardia aldolase enzyme activity, qHTS; note: nearly all actives have a fitted effect of over 45% in size
Rabbit FBPA inh – qHTS Assay for Inhibitors of Fructose-1,6-bisphosphate Aldolase from Giardia Lamblia: Rabbit FBPA Selectivity. Rabbit muscle FBPA enzyme inhibition, selectivity counter-screen. AID 2794, 2010. actives 4% (n = 1,500). Potency, µM (doses to about 57.5 µM), for inactives: top-dose activity, negative = inhibition, usual class: inhibitors. shares compounds with Giardia FBPA inh-1; note: nearly all actives have a fitted effect of over 60% in size
Target sequence (P00883 whole entry, looked up): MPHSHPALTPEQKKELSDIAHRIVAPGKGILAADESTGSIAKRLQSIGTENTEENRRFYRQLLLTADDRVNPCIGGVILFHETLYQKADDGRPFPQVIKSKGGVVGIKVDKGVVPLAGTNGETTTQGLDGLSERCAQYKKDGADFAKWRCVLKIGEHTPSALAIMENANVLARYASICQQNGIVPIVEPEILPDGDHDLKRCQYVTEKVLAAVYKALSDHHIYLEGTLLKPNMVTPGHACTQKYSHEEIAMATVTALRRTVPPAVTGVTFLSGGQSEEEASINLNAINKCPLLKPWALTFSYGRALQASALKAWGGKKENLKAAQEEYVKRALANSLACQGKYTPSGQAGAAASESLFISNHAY
GAPDH coupling – qHTS Assay for Inhibitors of Fructose-1,6-bisphosphate Aldolase from Giardia Lamblia: Coupling assay counterscreen confirmation. shares compounds with Giardia FBPA inh-1. GAPDH coupling enzyme counterscreen, biochemical, qHTS. Potency, µM (doses to about 57.5 µM), without a hit: top-dose activity change, negative = inhibition, usual class: inhibitors. actives 6% (n = 1,500). AID 2795, 2010; note: nearly all actives have a fitted effect of over 55% in size
* hit, by the source's call; [ ] = remark or other dose. Calls come from the whole dose curve; as a rule, active = well fitted curve in the direction sought with a large enough effect; inconclusive = small, poorly fitted or top-dose-only effect, or another doubt; inactive = no such curve, though single readings can be large; an effect the other way counts as inactive or inconclusive. Unless noted, % is set by controls: 0 for no effect and ±100 for the full control effect; potency is the fitted concentration of half-maximal effect.

What do the screens show for `COc1ccc(N(Cc2ccccc2)C(=O)c2nc(S(C)(=O)=O)ncc2Cl)cc1`?
AmpC inh detg: 12.5%

Results for CC(C)(C)S(=O)(=O)N1C[C@H]2CC/C=C\C/C(c3ccccc3)=C\2[C@@H]1CCO ?
AMA1-RON2 inh: 0.0%

How did CCOC(=O)c1ccc(NC(=O)Cn2nnc(-c3ccccc3)n2)cc1 do in these assays?
Giardia FBPA inh-1: 6.1%; AmpC no deterg: -7.5%; AMA1-RON2 inh: -1.9%; AmpC inh detg: 1.0%; LmPK inhibitor: 2.0%

Results for COC(=O)c1cccnc1NC(=S)NNC(=O)c1ccncc1 ?
Giardia FBPA inh-1: 7.06µM*; AmpC no deterg: -6.7%; AMA1-RON2 inh: 78.8%; AmpC inh detg: -14.8%; LmPK inhibitor: 2.2%; Giardia growth: 65.2%; Mammal cell tox: 20.1%; Giardia FBPA inh-2: -6.7%; Rabbit FBPA inh: 7.9%; GAPDH coupling: -20.5%

How did O=C(CCc1ccccc1)NNC(=O)c1ccccn1 do in these assays?
Giardia FBPA inh-1: 17.7µM*; AmpC no deterg: -10.7%; AMA1-RON2 inh: 99.8%; AmpC inh detg: 9.0%; LmPK inhibitor: 0.9%; Giardia growth: 11.2µM*; Mammal cell tox: inconclusive; Giardia FBPA inh-2: 2.6%; Rabbit FBPA inh: 2.3%; GAPDH coupling: -3.6%

How did CC(C)c1ccc(S(=O)(=O)/N=C2/C=C(Sc3ncn[nH]3)C(=O)c3ccccc32)cc1 do in these assays?
Giardia FBPA inh-1: 0.446µM*; AmpC no deterg: -49.3%; AMA1-RON2 inh: -4.0%[11.6 µM]; AmpC inh detg: 1.5%; LmPK inhibitor: inconclusive; Giardia growth: 7.08µM*; Mammal cell tox: 25.1µM*; Giardia FBPA inh-2: 3.55µM*; Rabbit FBPA inh: 15.8µM*; GAPDH coupling: 3.55µM*

What do the screens show for `CCc1ccc(CN2CCN(C(=O)c3ccco3)CC2)cc1`?
Giardia FBPA inh-1: 28.2µM*; AmpC no deterg: -6.7%; AMA1-RON2 inh: inconclusive; AmpC inh detg: inconclusive; LmPK inhibitor: 1.6%; Giardia growth: 10.5%; Mammal cell tox: 11.3%; Giardia FBPA inh-2: 9.5%; Rabbit FBPA inh: 1.2%; GAPDH coupling: 10.6%

How did COc1ccccc1Nc1nc(NCCO)c2ccccc2n1 do in these assays?
Giardia FBPA inh-1: 8.2%; AmpC no deterg: -13.7%; AmpC inh detg: -6.1%; LmPK inhibitor: -1.5%

What do the screens show for `COc1cccc(/C=N/n2c(-c3cc(C)[nH]n3)n[nH]c2=S)c1O`?
Giardia FBPA inh-1: 5.61µM*; AmpC no deterg: -34.7%; AMA1-RON2 inh: 91.1%; AmpC inh detg: -6.9%; LmPK inhibitor: 1.6%; Giardia growth: inconclusive; Mammal cell tox: 17.6%; Giardia FBPA inh-2: -20.4%; Rabbit FBPA inh: inconclusive; GAPDH coupling: -9.5%

How did C=CCN1C(=O)CSC1=Nc1ccc(C(=O)O)cc1 do in these assays?
Giardia FBPA inh-1: -12.3%; AmpC no deterg: -5.6%; AMA1-RON2 inh: -7.1%; AmpC inh detg: inconclusive; LmPK inhibitor: -0.4%

How did Cn1nnnc1SCC(=O)Nc1cccc(S(=O)(=O)N2CCCC2)c1 do in these assays?
Giardia FBPA inh-1: 0.6%; AmpC no deterg: -12.3%; AMA1-RON2 inh: -5.7%; AmpC inh detg: -4.8%; LmPK inhibitor: -0.8%

Results for CC1(C)CC(=O)C(CC(=O)c2ccccc2)=C(NN=C(N)N)C1 ?
AMA1-RON2 inh: 10.5%

How did O=C(NC(=S)Nc1cnc2ccccc2c1)c1ccccc1 do in these assays?
Giardia FBPA inh-1: inconclusive; AmpC no deterg: -35.5%; AMA1-RON2 inh: 53.7%; AmpC inh detg: -1.7%; LmPK inhibitor: -11.9%

What do the screens show for `CCOc1ccccc1Nc1nnc(SCC(=O)NC2CC2)s1`?
AmpC no deterg: -9.9%; AMA1-RON2 inh: -4.5%

How did Cc1ccc(S(=O)(=O)Nc2cc(C)cn(Cc3ccccc3)c2=O)cc1 do in these assays?
Giardia FBPA inh-1: 12.6µM*; AmpC no deterg: -42.5%; AMA1-RON2 inh: 28.5%; AmpC inh detg: -6.6%; LmPK inhibitor: 2.0%; Giardia growth: inconclusive; Mammal cell tox: -13.2%; Giardia FBPA inh-2: inconclusive; Rabbit FBPA inh: inconclusive; GAPDH coupling: 31.6µM*

How did Cc1c(NN=C(C#N)C#N)c(=O)n(-c2ccccc2)n1C do in these assays?
Giardia FBPA inh-1: 25.1µM*; AmpC no deterg: 4.5%; AMA1-RON2 inh: 47.4%; AmpC inh detg: 2.2%; LmPK inhibitor: 8.6%; Giardia growth: 16.6%; Mammal cell tox: 21.0%; Giardia FBPA inh-2: 0.6%; Rabbit FBPA inh: 1.7%; GAPDH coupling: 4.6%

What do the screens show for `O=C(NC(=S)Nc1nc(-c2ccccc2)cs1)c1cccs1`?
Giardia FBPA inh-1: -0.8%; AmpC no deterg: -33.1%; AMA1-RON2 inh: 22.0%; AmpC inh detg: 0.2%; LmPK inhibitor: 1.9%

What do the screens show for `CC(C)NC(=O)C1CC(=O)N(CCc2ccc(F)cc2)C1` (configuration not stated)?
AMA1-RON2 inh: -8.3%
